Shown are actives, neighbours in structure and some others; about 3.1% of the full set was active somewhere.
15-hLO-2 inh: 15-hLO-2 (ALOX15B) enzyme inhibition. 0.56% of 110,000 active. Potency, µM (titrated, usually from 57.1 µM), hits mostly inhibitors. AID 881. purified 15hLO-2, xylenol orange hydroperoxide absorbance. O15296; further: nearly all actives have a fitted effect of over 60% in size
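Purified human 15hLO-2 (50 nM) preincubated 15 min with compound, then 45 uM arachidonic acid for 90 min at RT in 25 mM Hepes pH 7.5, 0.01% Triton X-100. Hydroperoxide detected by Fe-xylenol orange; 573/405 nm absorbance ratio.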
PNC assembly inh: inhibitors of perinucleolar compartment assembly; activity change (PNC), negative = inhibition, % at 10 µM; PC3M PTB-GFP, PNC prevalence imaging, 16 h; active compounds read low; 3.1% of 140,000 active; AID 2417;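 active means readout at or below -70, meaning at least 70% loss of cells showing the perinucleolar compartment, a nuclear body marking cancer cells; inconclusive means readout between -30 and a set limit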
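Read-out is percentage of cells bearing a perinucleolar compartment, from automated 20x imaging of fixed, Hoechst-stained PC3M PTB-GFP cells. Cells were seeded 4 h, then exposed 16 h to compound (23 nl of library stock) in duplicate plates.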
12-hLO inh: 12-hLO (ALOX12) enzyme inhibition | P18054 | purified 12-hLO, xylenol orange hydroperoxide absorbance | Potency, µM (series often up to 57.1 µM), actives largely listed as inhibitors | 0.12% of 150,000 active | AID 1452; further: nearly all actives have a fitted effect of over 55% in size
Target sequence (P18054 whole entry, looked up): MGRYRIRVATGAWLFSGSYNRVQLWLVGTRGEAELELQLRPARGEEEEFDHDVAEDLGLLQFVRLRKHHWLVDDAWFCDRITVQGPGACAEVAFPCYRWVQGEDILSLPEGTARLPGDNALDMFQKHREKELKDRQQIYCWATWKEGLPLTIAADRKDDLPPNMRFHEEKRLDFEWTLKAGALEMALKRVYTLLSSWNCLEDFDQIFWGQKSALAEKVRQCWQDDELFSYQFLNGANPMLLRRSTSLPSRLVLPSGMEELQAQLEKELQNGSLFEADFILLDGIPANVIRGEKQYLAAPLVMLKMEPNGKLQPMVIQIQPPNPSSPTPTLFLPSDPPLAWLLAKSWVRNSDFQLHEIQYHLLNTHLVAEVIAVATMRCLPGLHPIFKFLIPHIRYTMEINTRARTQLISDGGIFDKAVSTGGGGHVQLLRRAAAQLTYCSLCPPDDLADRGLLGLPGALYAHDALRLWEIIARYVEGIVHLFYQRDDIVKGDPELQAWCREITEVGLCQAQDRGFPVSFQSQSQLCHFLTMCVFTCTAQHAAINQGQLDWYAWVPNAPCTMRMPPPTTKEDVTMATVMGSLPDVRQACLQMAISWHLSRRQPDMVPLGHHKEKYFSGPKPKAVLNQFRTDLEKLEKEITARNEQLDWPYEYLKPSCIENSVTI
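Hydroperoxide formation by human 12-lipoxygenase from 40 uM arachidonic acid was followed colorimetrically via ferric-xylenol orange complex, using the 573/405 nm absorbance ratio. Enzyme concentration was 150 nM, with 30 min reaction at room temperature.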
Large screens that a line does not name were inactive. Unless noted, the call rests on the fitted dose curve; in most records, active means well fitted curve in the direction sought with a large enough effect; inconclusive means small, poorly fitted or top-dose-only effect, or another doubt; inactive means no such curve, though single readings can be large; an effect the other way counts as inactive or inconclusive.

CC(C)CNc1oc(-c2ccco2)nc1C#N	PNC assembly inh -100 (no result: 15-hLO-2 inh)
COC(=O)C(OC(=O)c1ccc(OC)cc1)C(=O)OC	PNC assembly inh -100 (no result: 15-hLO-2 inh)
CN1CCN(c2ncc3nc(-c4cccc(C#N)c4)c(=O)n(C)c3n2)CC1	none (no result: PNC assembly inh, 12-hLO inh)
CCS/C(N)=N/N=C/c1cc(C)ccc1O	none
O=C(c1ccc(C(F)(F)F)cc1)N1CCC(=O)N([C@H](COCc2ccc(Cl)cc2)Cc2ccccc2)CC1	none (no result: PNC assembly inh)
CCOC(=O)c1c(NC(=O)CSc2nncs2)sc(C)c1C	none
C=CCNC(=O)c1ccccc1NC(=O)c1cccc2ccccc12	PNC assembly inh inconclusive
CCC1C/C(=C\c2cccnc2)C(=O)/C(=C/c2cccnc2)C1 (centres undefined)	PNC assembly inh -125 (no result: 15-hLO-2 inh)
CCCCN(C(=O)Nc1ccc(Cl)cc1)C1CCN(C(C)=O)CC1	PNC assembly inh -95
COC(=O)C1=C(C)N=C2SCCC(=O)N2C1c1cc(Br)ccc1OC (centres undefined)	none
Nc1nc(Cl)nc2c1ncn2[C@@H]1O[C@@H](CO)[C@@H](O)[C@H]1O	none (no result: PNC assembly inh)
COCC(=O)N1CCC2(CC1)CCN(C(c1ccccc1)c1ccccc1)CC2	none (no result: PNC assembly inh)
CN(C)Cc1ccccc1-c1ccc2ncnc(NCc3cccs3)c2c1	none (no result: PNC assembly inh)
COc1ccc(N2C(=O)CC(NCCNc3ccc([N+](=O)[O-])cn3)C2=O)cc1 (centres undefined)	PNC assembly inh -100.4 (no result: 15-hLO-2 inh)
C[C@H]1Cc2c(COc3ccccc3)nc3c(c2CO1)CN(C(=O)Cc1cccs1)CC3	none (no result: 15-hLO-2 inh, PNC assembly inh)
O=S(=O)(O)[C@@H](CO)c1ccccc1 (tested in a mixture with another compound)	none (no result: PNC assembly inh)
O=C(Cc1cccs1)NC1C(=O)N2C(C(=O)[O-])=C(C[n+]3ccccc3)CSC12 (centres undefined)	none (no result: PNC assembly inh)
COC(=O)CNC(=O)[C@@]1(C)C=C[C@@H](Cc2ccccc2)N1C(C)=O	none (no result: PNC assembly inh)
CCCOc1ccc(N2C(=O)CC(NCCNc3ccc(S(=O)(=O)CC)cc3)C2=O)cc1 (centres undefined)	PNC assembly inh inconclusive
CC(C)c1c(O)nc(SCC(=O)N2CCOCC2)[nH]c1=O	none
CCOC(=O)/C(C#N)=C1/C=CN(C)C=N1	none
O=C(c1cccc(F)c1)N1CCC2(CC1)CCN(c1ncccn1)CC2	none (no result: PNC assembly inh)
Cc1ccc(-c2c(C#N)c(N)nc3c2CCCCC3)cc1	none
N=C(N)SCCc1ccccn1	none (no result: PNC assembly inh)
CN(C)C(=O)c1ccc(-c2ccc3ncnc(N(C)C)c3c2)cc1	none (no result: PNC assembly inh, 12-hLO inh)
c1ccc2c(c1)C(=Nc1ccc(N=C3c4ccccc4-c4ccccc43)cc1)c1ccccc1-2	none (no result: PNC assembly inh)
CC1=CC(=O)CC(C)(C)C1(O)/C=C/C(C)=C\C(=O)O (centres undefined)	none (no result: PNC assembly inh)
OC[C@@H]1O[C@H](O)[C@@H](Cl)[C@H](O)[C@@H]1O	none (no result: PNC assembly inh)
O=C(Nc1cnn(Cc2ccc(F)cc2)c1)c1cnccn1	PNC assembly inh -129.2
Cc1ccc(NC(=O)c2ccccc2NC(=O)CCC(=O)O)cc1	PNC assembly inh inconclusive (no result: 15-hLO-2 inh)
Cc1c(C(=O)Nc2cccc(Cl)c2)c2ccccn2c1CCc1ccncc1	none (no result: 15-hLO-2 inh)
CCOc1ccccc1NC(=O)CSc1nnc(-c2ccco2)n1Cc1ccco1	none
CCOC(=O)c1[nH]n(-c2ccc(Cl)cc2)c(=O)c1C	PNC assembly inh -114 (no result: 15-hLO-2 inh)
CO[C@]1(NC(=O)Cc2cccs2)C(=O)N2C(C(=O)O)=C(COC(N)=O)CS[C@H]21	none (no result: PNC assembly inh)
COc1ccc(-c2nnc(SCCc3ccccc3)n2N)cc1	none
CC1=C2[C@@H]([C@H](C)CC[C@H]2/C=C(\C)C(=O)O)[C@H](O)C1	none (no result: PNC assembly inh)
C[C@@]1(CCOCc2ccccc2)NC(=O)NC1=O	none (no result: PNC assembly inh)
CN1[C@@H]2CC[C@H]1CC(OC(=O)[C@@H](O)c1ccccc1)C2 (some centres undefined)	none (no result: PNC assembly inh)
COCCNc1nc(C)nc2c1nc(-c1ccccc1)n2CCN1CCCC1	none (no result: PNC assembly inh)
CCCCS/C(N)=N/N=C/c1cc(C)ccc1O	PNC assembly inh -105.7
O=C(C1CCCO1)N1CCN(Cc2nc3ccccc3c(=O)[nH]2)CC1 (centres undefined)	PNC assembly inh -135
O=C(CC1NCCNC1=O)Nc1ccc2c(c1)OCO2 (centres undefined)	PNC assembly inh -91
O=S(=O)(O)c1ccc(N=Nc2ccc3c(S(=O)(=O)O)cccc3c2O)c2ccccc12	none (no result: PNC assembly inh)
COC(=O)c1cccc(NC(=O)c2cnoc2C)c1	PNC assembly inh -118.9 (no result: 15-hLO-2 inh)
O=C(N/N=C/c1ccc(N2CCOCC2)o1)c1cccc(C(F)(F)F)c1	PNC assembly inh -100 (no result: 15-hLO-2 inh)
NC(=O)OC[C@H](O)COc1ccc(Cl)cc1	none (no result: PNC assembly inh)
Cc1ccc(OCC(=O)Nc2ccccc2Sc2ccccc2)c([N+](=O)[O-])n1	PNC assembly inh -107 (no result: 15-hLO-2 inh)
Cc1cccc(Oc2nc3ccccn3c(=O)c2/C=C(\C#N)C(=O)NC2CCS(=O)(=O)C2)c1 (centres undefined)	PNC assembly inh -104 (no result: 15-hLO-2 inh)

Screening data as filed in PubChem BioAssay.
